Compound activity deposited in PubChem by National Center for Advancing Translational Sciences (NCATS).
An excerpt weighted towards active compounds, which were near 7.4% of everything screened.
Luc counter = blocks Kinase-Glo luciferase, a counter-screen artifact; Q27757; Kinase-Glo luciferase, ATP luminescence, 8 min; Potency, µM (highest dose often 38.3 µM), actives largely listed as inhibitors; hit rate 0.28% among 200,000; AID 1379; note: nearly all actives have a fitted effect of over 60% in size
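Luminescence was the read-out, taken after 8-minute incubation at ambient temperature. Luciferase turned over luciferin with 10 uM ATP in imidazole pH 7.2 buffer containing KCl, MgCl2, Tween 20 and BSA.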
SMN2 splice up = SMN2 splice variant enhancement; HEK293 SMN2-luciferase splicing reporter, luminescence, 30-36 h; Potency, µM (doses to about 46.1 µM), hits mostly activators; hit rate 2.8% among 210,000; note: nearly all actives have a fitted effect of over 55% in size
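HEK293 cells carry an SMN2 […]–luciferase reporter in which exon 7 inclusion puts luciferase in frame. Cells were plated 10-12 h before compound addition, then incubated 30-36 h at 37C. ONE-Glo luminescence was read; sodium butyrate at 4.5 mM final served as control.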
Rab9 prom act = Rab9 promoter activation | Huh7 Rab9 promoter-luciferase reporter, luminescence, 24 h | Potency, µM (series often up to 9.22 µM), hits mostly activators | hit rate 2.8% among 320,000; note: nearly all actives have a fitted effect of over 60% in size
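Cells were plated at 1500 per well in reduced-serum medium with 10% FBS and left 2 h. Compound in DMSO was then added for 24 h at 37 °C. Reporter signal was read by luminescence after 10 min with luciferase detection reagent.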
NPC1 prom act = NPC1 promoter activation | Huh7 NPC1 promoter luciferase reporter, 24 h | Potency, µM (series often up to 9.22 µM), most hits filed as activators | hit rate 2.4% among 320,000 | AID 485313; note: nearly all actives have a fitted effect of over 60% in size
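Stable NPC1-promoter luciferase Huh7 line; cpd (DMSO) 24 h, 37 °C, 5% CO2; Amplite luciferase reagent 10 min RT; luminescence readout. qHTS format.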
ELG1 genotox = genotoxicity induction in ELG1-luciferase HEK293T cells. Potency, µM (highest dose often 46 µM), usual class: activators. hit rate 1.3% among 330,000. AID 504466. HEK293T ELG1-luciferase reporter, luminescence, 16 h; note: nearly all actives have a fitted effect of over 60% in size
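16 hr compound incubation (37 °C, 5% CO2) of HEK293T cells carrying luciferase-tagged ELG1; luciferase then measured by ONE-Glo luminescence after 30 min at RT.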
FLuc counter = firefly luciferase modulation, counter-screen for miR-21 project; purified FLuc, Km substrates, luminescence inhibition; Potency, µM (highest dose often 57.5 µM), usual class: inhibitors; hit rate 6.9% among 360,000; note: nearly all actives have a fitted effect of over 55% in size
Target sequence (P08659 whole entry, looked up): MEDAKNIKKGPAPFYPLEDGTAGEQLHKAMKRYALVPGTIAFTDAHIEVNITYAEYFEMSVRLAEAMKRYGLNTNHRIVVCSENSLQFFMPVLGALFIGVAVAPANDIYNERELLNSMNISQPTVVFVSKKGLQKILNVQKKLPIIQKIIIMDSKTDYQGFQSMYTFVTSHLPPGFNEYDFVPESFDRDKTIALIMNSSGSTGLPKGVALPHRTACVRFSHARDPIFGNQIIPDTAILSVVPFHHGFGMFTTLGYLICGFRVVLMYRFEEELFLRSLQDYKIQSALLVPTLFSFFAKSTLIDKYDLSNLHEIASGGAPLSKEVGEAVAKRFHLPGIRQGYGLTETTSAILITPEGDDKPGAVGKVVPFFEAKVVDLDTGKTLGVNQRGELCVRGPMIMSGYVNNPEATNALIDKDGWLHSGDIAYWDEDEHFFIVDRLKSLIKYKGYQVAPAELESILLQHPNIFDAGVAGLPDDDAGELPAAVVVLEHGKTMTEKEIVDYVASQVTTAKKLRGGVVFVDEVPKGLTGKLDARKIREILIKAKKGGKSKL
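Purified P. pyralis luciferase, 10 nM final, with Km-level 10 uM D-luciferin and 10 uM ATP in 50 mM Tris acetate pH 7.5, 10 mM Mg acetate, 0.01% Tween-20, 0.05% BSA; 6-point qHTS titration about 60 µM downward; luminescence read.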
A number is an active result; - = inactive; ? = inconclusive; . = not tested or not shown; ! = not confirmed by another sample; [ ] = dose if it differs, or a comment. Calls come from the whole dose curve; as a rule, active = well fitted curve in the direction sought with a large enough effect; inconclusive = small, poorly fitted or top-dose-only effect, or another doubt; inactive = no such curve, though single readings can be large; an effect the other way counts as inactive or inconclusive.

SMILES	Luc counter	SMN2 splice up	Rab9 prom act	NPC1 prom act	ELG1 genotox	FLuc counter
N#Cc1ccsc1NC(=O)COC(=O)c1ccc2ccccc2c1	-	?	0.447µM	?	?	10.7µM
Cc1ccc(-n2c(C)cc(C(=O)CSc3nnnn3C)c2C)cc1	-	?	0.71µM	0.71µM	-	2.7µM
C/C(=N\NC(=O)c1csc(C)c1C)c1ccc(Cl)s1	-	-	?	?	?	?
CCOc1cc(C2NN=C(c3ccccc3)S2)ccc1OCc1ccccc1Cl (configuration not stated)	-	-	?	?	?	7.6µM
Cc1c(C(=O)Nc2ccc(F)cc2F)oc2ccc3c(c12)C(=O)CC(C)(C)O3	.	.	.	.	.	1.1µM
O=C(c1cc(-c2ccc(Cl)cc2)on1)N(Cc1cccc(F)c1)Cc1ccco1	.	.	.	.	.	-
O=c1oc2ccccc2cc1NCc1ccccc1O	-	-	-	-	?	15µM
Cc1ccc(C(=O)NN=CC(=O)c2ccccc2)c(C)c1	.	.	.	.	2.3µM	.
O=C(O)/C(=C\c1ccccc1)Cc1ccccc1	-[7.66 µM]	-[9.22 µM]	.	.	.	.
CCCc1nnc(NC(=O)c2cc(=O)c3ccccc3o2)s1	.	-	.	.	.	?
C/C(=N\NC(=O)c1csc(C)c1C)c1ccc(C)s1	-	?	?	?	?	?
CCOC(=O)c1sc(NC(=O)c2cccnc2)nc1C	-	-	-	-	?	15.1µM
Cc1ccc(NC(=O)c2cccc(Cl)c2)nc1	11µM	-	-	-	-	?
FC(F)(F)C1=Nc2cccc3cccc(c23)N1	.	.	-	-	-	?
COc1ccc(C(=O)NCC(O)COc2ccc(C(C)(C)C)cc2)cc1[N+](=O)[O-] (configuration not stated)	-	-	-	-	-	-
COc1cc(C(c2c(O)cc(C)[nH]c2=O)c2c(O)cc(C)[nH]c2=O)ccc1O	.	.	-	-	-	-
COC(=O)C1=C(C)NC2=C(C(=O)c3ccccc32)C1c1cccc(OC)c1 (configuration not stated)	.	.	-	-	-	-
CN(Cc1nc(-c2cccc(Cl)c2)no1)C1CCOCC1	-	.	2µM	?	?	?
N[C@@H](CSCc1ccc(I)cc1)C(=O)O	-[7.66 µM]	-[9.22 µM]	.	.	.	.
COc1cc(-c2nnc(SCc3c(F)cccc3Cl)o2)cc(OC)c1OC	-	-	-	-	-	-
Nc1c(NCc2ccccc2F)c(=O)[nH]c(=O)n1Cc1ccccc1	-	-	-	-	-	21µM
Cc1csc(NC(=O)C2CCCO2)n1 (configuration not stated)	-	?	-	-	-	-
CC(=O)Nc1cccc(OCC(=O)Nc2sccc2C(N)=O)c1	.	.	1.1µM	2.5µM	?	8.5µM
COC(=O)C=P(c1ccccc1)(c1ccccc1)c1ccccc1	-	-	.	.	.	.
O=C(N/N=C/c1cccnc1)c1ccc2c(c1)OCCO2	?	8.9µM	3.2µM	?	?	6µM
SMILES	Luc counter	SMN2 splice up	Rab9 prom act	NPC1 prom act	ELG1 genotox	FLuc counter
Cc1cccc(C(=O)Nc2ccccc2C(=O)Nc2ccc(C(=O)O)cc2)c1	.	.	-	-	-	6.75µM
Cc1ccc(-c2nc(Nc3cccc(C)c3)sc2CC(=O)O)cc1	.	.	-	-	?	?
O=c1oc2ccccc2c(O)c1/C=C1\C=Nc2ccccc21	-	-	-	-	-	27µM
O=C(NCc1ccc(Cl)cc1)c1cc(-c2ccco2)on1	.	.	-	-	-	-
CCC(C)N(C(=O)COC(=O)CNC(=O)c1sc2ccccc2c1Cl)C1CCS(=O)(=O)C1 (configuration not stated)	.	.	-	-	-	21.3µM
N#C/C(=N\Nc1ccc(F)cc1)C(=N)N1CCCCCC1	-	3.98µM	0.891µM	0.447µM	?	2.69µM
CCCC(=O)N/C(N)=N/c1nc(C)c2cc(C)ccc2n1	.	.	-	-	-	17µM
Clc1ccc(CSc2nnc(-c3ccncc3)s2)cc1	.	.	-	-	-	-
CC1CCC(NC(=O)c2cc3c(s2)CCCC3)CC1 (configuration not stated)	.	.	?	?	?	12µM
